The campaign covered roughly 220,000 compounds. About 5,700 (2.6%) were called active. Where a call stands in place of a potency, no number is given. Not shown: some 18% with an inconclusive outcome. The call rests on the fitted dose curve; in most records, active means well fitted inhibition curve with a large enough effect; inconclusive means small, poorly fitted or top-dose-only effect; inactive means no such curve, though single readings can be large or run the other way. The sample as a whole holds a higher share of actives than the screen did.
Molecular target: Lysine-specific demethylase 5B (Homo sapiens) (UniProt Q9UGL1)
Assay: Primary screen for KDM5B Histone Demethylases FDH-coupled qHTS; further: nearly all actives have a fitted effect of over 70% in size
Conditions: FDH-coupled NADH fluorescence (FDH is formaldehyde dehydrogenase); series mostly up to 57.7 µM
Procedure, shortened: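 qHTS format, multiple compound concentrations. Buffer 50 mM HEPES pH 7.5/0.01% Tween-20; 200 nM KDM5BΔAP final; 10 min compound preincubation; substrate-mix levels 12.5 µM peptide, 25 µM α-KG, 0.25 mM NAD⁺; 30 min RT; ΔRFU.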
Potency means the concentration at half of the fitted maximal effect.

Lysine-specific demethylase 5B (Homo sapiens), sequence (Q9UGL1 whole entry, looked up): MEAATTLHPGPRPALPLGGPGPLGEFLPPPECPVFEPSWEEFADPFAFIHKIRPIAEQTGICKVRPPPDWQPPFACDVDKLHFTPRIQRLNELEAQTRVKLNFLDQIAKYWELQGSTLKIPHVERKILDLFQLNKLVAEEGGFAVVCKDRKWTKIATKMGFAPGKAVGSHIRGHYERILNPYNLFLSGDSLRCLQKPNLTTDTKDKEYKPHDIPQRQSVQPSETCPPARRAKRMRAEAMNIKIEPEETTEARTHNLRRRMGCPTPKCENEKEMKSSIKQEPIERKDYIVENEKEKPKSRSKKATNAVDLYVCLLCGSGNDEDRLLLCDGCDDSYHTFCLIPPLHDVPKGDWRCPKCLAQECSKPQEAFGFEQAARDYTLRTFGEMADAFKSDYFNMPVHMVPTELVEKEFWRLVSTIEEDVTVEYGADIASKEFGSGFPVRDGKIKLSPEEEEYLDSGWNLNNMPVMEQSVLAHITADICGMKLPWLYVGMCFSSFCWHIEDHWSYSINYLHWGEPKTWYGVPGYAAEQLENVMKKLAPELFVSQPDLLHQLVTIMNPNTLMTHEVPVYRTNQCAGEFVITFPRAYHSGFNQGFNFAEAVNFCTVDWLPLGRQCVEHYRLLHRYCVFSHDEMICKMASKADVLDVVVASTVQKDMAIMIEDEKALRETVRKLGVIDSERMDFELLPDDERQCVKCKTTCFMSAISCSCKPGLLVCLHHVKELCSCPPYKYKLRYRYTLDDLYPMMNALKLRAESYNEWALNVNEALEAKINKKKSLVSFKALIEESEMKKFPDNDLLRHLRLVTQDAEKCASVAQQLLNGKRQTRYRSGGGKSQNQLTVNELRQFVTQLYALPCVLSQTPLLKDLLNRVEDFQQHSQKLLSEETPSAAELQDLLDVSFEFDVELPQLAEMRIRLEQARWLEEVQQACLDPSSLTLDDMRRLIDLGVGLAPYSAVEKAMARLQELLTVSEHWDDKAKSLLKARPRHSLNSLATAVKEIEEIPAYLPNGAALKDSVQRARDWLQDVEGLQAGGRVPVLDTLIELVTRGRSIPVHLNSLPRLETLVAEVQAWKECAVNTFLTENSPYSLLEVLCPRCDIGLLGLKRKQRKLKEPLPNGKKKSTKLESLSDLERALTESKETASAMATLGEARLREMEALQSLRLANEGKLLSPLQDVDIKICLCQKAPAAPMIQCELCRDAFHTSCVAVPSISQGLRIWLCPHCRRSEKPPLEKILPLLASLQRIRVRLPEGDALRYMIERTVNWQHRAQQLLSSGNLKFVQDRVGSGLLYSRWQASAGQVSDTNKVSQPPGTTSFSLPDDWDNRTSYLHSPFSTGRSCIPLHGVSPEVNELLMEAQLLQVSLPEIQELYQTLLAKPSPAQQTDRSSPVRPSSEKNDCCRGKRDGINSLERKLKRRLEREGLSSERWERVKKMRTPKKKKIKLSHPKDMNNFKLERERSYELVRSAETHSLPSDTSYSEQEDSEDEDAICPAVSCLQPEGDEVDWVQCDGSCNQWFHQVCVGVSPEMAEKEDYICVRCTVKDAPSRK

| Compound | Potency |
| --- | --- |
| CC(=O)NCC1Cn2cccc2CN1Cc1ccccc1 (stereo not given) | 28.2 µM (active) |
| COc1ccc(CNC(=O)c2cccc3c2CCN3C(=O)c2ccc(F)cc2)cc1OC | inactive |
| Cc1ccc(CNC(=O)c2c(O)nc3c(C)cccn3c2=O)cc1 | inactive |
| COc1ccccc1NC(=O)C1CCN(c2nc3ccccc3nc2OC)CC1 | inactive |
| CCn1cnnc1CC1CCN(C(=O)C2CCN(Cc3nc(-c4cccc(C)c4)oc3C)CC2)CC1 | inactive |
| O=C(CCc1ncc(-c2ccc(F)cc2F)o1)Nc1ccccc1 | inactive |
| Cc1ccc(C(NC(=O)c2ccccc2Cl)C(Cl)(Cl)Cl)cc1 (stereo not given) | inactive |
| COc1ccccc1C(=O)N1CCC(n2cnnc2C2CC2)CC1 | inactive |
| O=[S+]1([O-])NCC2(CCCN(Cc3ccncc3)C2)Oc2ncccc21 (stereo not given) | inactive |
| CC(CNC(=O)c1cc2ccccc2[nH]1)c1ccccc1 (stereo not given) | inactive |
| Cc1ccc(Nc2cc(C)nc3c(C)c(C)cc([N+](=O)[O-])c23)c(C)c1 | inactive |
| CC(=O)c1ccccc1NC(=O)CCc1ncc(-c2c(F)cccc2F)o1 | inactive |
| Cn1cc(S(=O)(=O)N2CCC(C(=O)Nc3ccc(OC(F)F)c(Cl)c3)CC2)cc1C(N)=O | inactive |
| COc1ccccc1NC(=O)CSC1=Nc2ccccc2C2=NC(CC(=O)NCc3cccs3)C(=O)N12 (stereo not given) | inactive |
| Cc1ccc2c(Cn3cc(S(=O)(=O)N(C)C)ccc3=O)cc(=O)oc2c1 | inactive |
| COc1ccc(C)cc1CN1CCN(C(=O)Nc2cccc(C)c2)CC1 | inactive |
| CCOc1ccc(-c2nc(Cn3nnc(C(=O)NCc4ccc(Cl)cc4)c3N)c(C)o2)cc1OC | inactive |
| CCc1cc(CC)n(-c2nc3c(c(=O)n(C)c(=O)n3C)n2C)n1 | inactive |
| CC(C)NC(=O)NCC1Cn2cccc2C(=O)N1Cc1ccccc1 (stereo not given) | inactive |
| C=CCCC(CN1CCCC1)Oc1cncc(C(=O)N2CCCC2)n1 (stereo not given) | 8.91 µM (active) |
| O=C(CSc1nc2ccccc2nc1N1CCCC1)N1CCN(c2ccccc2)CC1 | inactive |
| COc1ccc(N2CC(c3noc(-c4cc(OC)c(OC)c(OC)c4)n3)CC2=O)cc1 (stereo not given) | inactive |
| CN(C)C(=O)c1nc(-c2cccnc2)c2ccccn12 | inactive |
| COc1ccc(S(=O)(=O)N(C)Cc2nc(-c3ccc(OC(F)(F)F)cc3)no2)cc1 | inactive |
| Cc1ccc(C)c(N2CCN(C(=O)Cn3nc(C)c4sc5ccccc5c4c3=O)CC2)c1 | inactive |

| Compound | Potency |
| --- | --- |
| CCn1nc(C(=O)Nc2ccc(I)cc2C)c2ccccc2c1=O | inactive |
| C=CCNC(=O)c1ccc2ccnn2c1 | 31.6 µM (active) |
| CCOC(=O)N1CCN(Cc2cc(=O)oc3ccc(C)cc23)CC1 | inactive |
| Cc1ccccc1NC(=O)CN1C(=O)C(C)(C)c2ccccc21 | inactive |
| COc1ccc(C(=O)N2CCc3nc(C(C)C)nc(-c4ccc(Cl)cc4)c3CC2)cc1 | inactive |
| COc1ccc(Nc2cc(C(=O)N3CCOCC3)c3ccccc3n2)cc1 | inactive |
| Cc1nnc([C@H]2CCN(Cc3ccc(F)cc3)C2)o1 | inactive |
| O=[N+]([O-])c1cccc2nc(/C=C/c3ccc(C(F)(F)F)cc3)ccc12 | inactive |
| O=C1c2cnc(-c3ccccc3)nc2OCCN1c1ccccc1 | inactive |
| COCCSCC(=O)N1CCOC(C)(C)C1 | inactive |
| CC(C)N(C(=O)c1ccc(-c2ccccc2F)cc1)C(C)C | inactive |
| O=C(O)CNS(=O)(=O)c1cccc(F)c1 | inactive |
| COc1ccc(C(=O)NCc2nnc3cc(-c4nc(C)no4)ccn23)cc1 | 25.1 µM (active) |
| Cc1nnc(-c2cc(-c3ccccc3)ccn2)n1CCc1ccccc1 | inactive |
| CSc1ccc(CN(C)S(=O)(=O)c2ccc3c(c2)OCCCO3)cc1 | inactive |
| COc1ccccc1C(=O)N1CCCC2(C1)Nc1cccnc1NC2=NCc1ccccc1 (stereo not given) | 28.2 µM (active) |
| COc1cc(F)ccc1C(C)=O | inactive |
| Fc1ccc(-c2cc(NC3CCCC3)nc3[nH]ccc23)nc1 | 31.6 µM (active) |
| O=C(c1ccc2[nH]ccc2c1)N1CCC(N2CC(OCC3CC3)C23CCOCC3)CC1 (stereo not given) | inactive |
| CC1CCN(c2nc3ccccc3nc2C(C#N)S(=O)(=O)c2cccc(Cl)c2)CC1 (stereo not given) | inactive |
| Cn1cc(-c2cnc3n[nH]c(-c4ccccc4)c3n2)cn1 | 35.5 µM (active) |
| CC(C)NS(=O)(=O)c1ccc(OCC(=O)NC2CCCCCC2)cc1 | inactive |
| COc1ccc2cc(-c3[nH]ncc3CN3CCN(c4cccc(C)n4)CC3)ccc2c1 | 28.2 µM (active) |
| COc1ccc(NC(=O)CN(C)c2nc(CN3CCOCC3)nc3sc(C)c(C)c23)cc1 | inactive |
| COc1ccccc1N1CCN(C(=O)C2CCCN(C(=O)c3ccccc3)CCC(=O)NCC2)CC1 (stereo not given) | inactive |

| Compound | Potency |
| --- | --- |
| COc1c(CNCc2cccnc2N2CCOCC2)c(C)nn1C | inactive |
| CC1(C)C2CCC1(CS(=O)(=O)NCCc1c[nH]c3ccccc13)C(=O)C2 (stereo not given) | inactive |
| Fc1ccc(Nc2nc(-c3ccccc3F)no2)cc1 | inactive |
| Cc1ccc(NC(=O)c2cc3n(n2)CC(c2ccc4c(c2)OCO4)OC3)cc1C (stereo not given) | 35.5 µM (active) |
| Cc1ccccc1-c1ccc(C(=O)NCCCn2ccnc2C(C)C)cn1 | inactive |
| CN(C)Cc1cccc(-c2cc(-c3ccncc3)c3cncn3c2)c1 | 28.2 µM (active) |
| O=C(CCc1ccccc1)NCCn1cccc1-c1nc(-c2ccc3c(c2)OCO3)no1 | 31.6 µM (active) |
| O=C(NCc1ccccn1)c1ccc2nccn2c1 | 31.6 µM (active) |
| CC(=O)Nc1ccc(S(=O)(=O)Nc2c(NC3CCCC3)c3ccccc3oc2=O)cc1 | inactive |
| Cn1cc(CC(=O)N2CCCc3ncc(C(=O)NCCOc4ccccc4)cc32)c2ccccc21 | inactive |
| O=C(Nc1cccc(S(=O)(=O)N2CCCC2)c1)c1cccc2cccnc12 | inactive |
| Cc1nn(C)c2nc(OC(C)C(=O)Nc3ccccc3F)cc(-c3ccccc3)c12 (stereo not given) | inactive |
| O=C(O)CC1C(=O)NCCN1Cc1ccc(Cl)c(F)c1 (stereo not given) | inactive |
| COc1ccc(OC)c(NC(=O)Cn2ccc3ccc(Cl)cc32)c1 | inactive |
| CCOc1ccc(NC(=O)CN(C)C(=O)Cn2c(=O)cnc3ccccc32)cc1OCC | inactive |
| COC(=O)C1CCN(C(=O)CC[C@H]2CNC(=O)[C@@H]3[C@@H](CCN3Cc3cccs3)N2C)CC1 | inactive |
| COc1ccccc1OCCNC(=O)c1cn2ccnc(-c3ccc(C)cc3)c2n1 | 28.2 µM (active) |
| Cc1ccc(CNC(=O)c2cccc3cccnc23)cc1 | inactive |
| Cc1cc(C)c(CNC(=O)c2nc(-c3cccc(CO)c3)cc3c2ccn3C)c(=O)[nH]1 | 35.5 µM (active) |
| N#C/C(=C\c1ccc(-c2cc(Cl)ccc2Cl)o1)c1nc2ccccc2[nH]1 | inactive |
| Cc1ccc(Nc2nnc(-c3ccc(C)c(S(N)(=O)=O)c3)c3ccccc23)c(C)c1 | inactive |
| O=C(O)c1cc(Br)c(Cl)[nH]1 | inactive |
| COC[C@@H]1CN(c2ncccn2)C[C@H]1C(=O)Nc1ccncc1 | 20 µM (active) |
| Cc1nc2cc(NC(=O)c3ccc(C(=O)c4ccccc4)cc3)ccc2o1 | inactive |
| COc1ccc(OC)c(C2C(C#N)=C(N)Oc3cc(O)ccc32)c1 (stereo not given) | inactive |

| Compound | Potency |
| --- | --- |
| Cc1cc2ccccc2n1CCNC(=O)c1ccc(F)cc1 | inactive |
| COCCn1c(C)nnc1-c1cc(-c2cccc(F)c2)ccn1 | inactive |
| CCOC(=O)C1CCN(CC(O)c2cccc(C(F)(F)F)c2)CC1 (stereo not given) | inactive |
| CCCn1nc(C(=O)OCC(=O)N2CCc3ccccc32)c2ccccc2c1=O | inactive |
| CN(C)C(=O)c1ccc(OCc2coc(-c3cccc(F)c3)n2)cc1 | inactive |
| C=CCN(C)C(=O)[C@@H](C)C1CC[C@@]2(C)Cc3sc(NS(=O)(=O)c4ccc(Cl)cc4)nc3[C@@H](C)[C@@H]2[C@H]1O (stereo not given in full) | 28.2 µM (active) |
| CN1C[C@@H](NC(=O)c2ccccc2)C[C@H]1c1nc(-c2ccccc2)no1 | inactive |
| CC(O)CNC(=O)c1ccc(-c2ncc3cnc(C4=CCOCC4)cn23)cc1 (stereo not given) | 35.5 µM (active) |
| NS(=O)(=O)c1ccc(F)c(C(=O)NCc2noc(-c3ccco3)n2)c1 | inactive |
| CCCn1cnc2c1CN(S(=O)(=O)Cc1ccccc1)[C@H](C(=O)OC)C2 | 39.8 µM (active) |
| CC(C)C(=O)Nc1ccc2oc(-c3cccc(Cl)c3)nc2c1 | inactive |
| Cc1ccc(C(=O)NC2CCN(c3cnn(CC4CC4)c(=O)c3)CC2)c(C)c1 | inactive |
| Cc1ccccc1N(C)C1CN(Cc2cccc3ccccc23)C1 | inactive |
| Cc1cc(=O)oc2cc(OCC(=O)NCc3cccs3)c(Cl)cc12 | inactive |
| CCOc1ccc(C(=O)Nc2ccc3oc(C)nc3c2)cc1OCC | inactive |
| CC(C)(C)c1ccnc(N[C@H]2CO[C@H]3[C@@H]2OC[C@H]3OC(=O)Nc2cccc(C(F)(F)F)c2)n1 | inactive |
| O=S(=O)(CCSc1nnc(-c2ccccc2)o1)c1ccc(Br)cc1 | inactive |
| CCNC(=O)Nc1ccc(S(=O)(=O)Nc2cnc(C)nc2C)cc1 | inactive |
| Cc1cc(C)n(CC(=O)N2CCC3(CC2)NCCc2c3[nH]c3ccccc23)n1 | inactive |
| COc1ccc(NC(=O)Cc2c(C)c3ccc(O)cc3oc2=O)cc1 | inactive |
| CCCCN(CCCC)c1nc2ccccc2nc1C(C#N)C(=O)OC(C)C (stereo not given) | inactive |
| COc1ccc(-n2cnc3cc(C(=O)NC4CCCC4)ccc32)cc1 | inactive |
| CN(Cc1ccc(F)cc1)C(=O)NCc1ccccn1 | inactive |
| COc1nc2nc(CC3CC3)n(C)c2cc1-c1ccc(CO)cc1 | 35.5 µM (active) |
| O=C(c1cccc2[nH]ccc12)N1CCC2(CC1)N=C(c1cccc(Br)c1)NO2 | 28.2 µM (active) |

Source: PubChem BioAssay AID1347165 (National Center for Advancing Translational Sciences (NCATS), 2019)
